Test results as given in PubChem BioAssay AID493231 (Broad Institute, 2011).
Potency and affinity values are given separately. Active and inactive are the calls of the source. The rule behind the calls is not given here.

What follows are compounds tested against Acyl-homoserine lactone acylase PvdQ (Pseudomonas aeruginosa (strain ATCC 15692 / DSM 22644 / CIP 104116 / JCM 14847 / LMG 12228 / 1C / PRS 101 / PAO1)) (UniProt Q9I194) (assay: P. aeruginosa PvdQ acylase inhibitors, dose response, biochemical, fluorescence, plate reader and imaging, cherry-picks (AID 493231;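 note: more negative values mean stronger inhibition of the acylase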)). Settings: purified PvdQ acylase, fluorogenic substrate; series mostly up to 10 µM.
Sequence of Acyl-homoserine lactone acylase PvdQ (Pseudomonas aeruginosa (strain ATCC 15692 / DSM 22644 / CIP 104116 / JCM 14847 / LMG 12228 / 1C / PRS 101 / PAO1)) (Q9I194 whole entry, looked up): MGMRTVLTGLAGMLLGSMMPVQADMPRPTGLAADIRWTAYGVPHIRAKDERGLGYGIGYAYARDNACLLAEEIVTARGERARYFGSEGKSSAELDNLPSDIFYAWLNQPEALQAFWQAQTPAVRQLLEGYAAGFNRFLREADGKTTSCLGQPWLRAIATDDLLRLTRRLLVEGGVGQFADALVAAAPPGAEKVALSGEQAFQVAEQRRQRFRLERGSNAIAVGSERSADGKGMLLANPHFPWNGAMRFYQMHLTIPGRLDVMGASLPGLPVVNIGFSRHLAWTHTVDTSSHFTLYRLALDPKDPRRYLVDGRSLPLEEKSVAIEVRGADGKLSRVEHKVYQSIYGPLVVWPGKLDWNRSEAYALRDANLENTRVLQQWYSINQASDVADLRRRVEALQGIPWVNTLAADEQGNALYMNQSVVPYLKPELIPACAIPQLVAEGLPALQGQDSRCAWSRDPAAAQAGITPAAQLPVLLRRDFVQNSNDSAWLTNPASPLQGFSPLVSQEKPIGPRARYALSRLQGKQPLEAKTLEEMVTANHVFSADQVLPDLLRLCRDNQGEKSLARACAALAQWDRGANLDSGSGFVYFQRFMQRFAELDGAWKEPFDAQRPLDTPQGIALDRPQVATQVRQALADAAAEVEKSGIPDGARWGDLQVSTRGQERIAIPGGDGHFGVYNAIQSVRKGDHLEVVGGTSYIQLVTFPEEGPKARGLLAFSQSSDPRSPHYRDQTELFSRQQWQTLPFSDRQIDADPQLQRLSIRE

outcome, inactive:
NC(=O)c1ncn([C@@H]2O[C@H](CNCc3ccc(-c4cc(C(F)(F)F)ccc4Cl)o3)[C@@H](O)[C@H]2O)n1
O=C(COc1ccccc1)OCC(=O)c1ccc(S(=O)(=O)N2CCCCC2)cc1
Cc1cc(C)n2c(SCC(=O)Nc3ccc(F)cc3)nnc2n1
Cc1cc(C(=O)Nc2ccc(F)c(Cl)c2)on1
Cc1ccc(C(=O)/C=C/Nc2cccc([N+](=O)[O-])c2)o1
CC1=C(C(=O)Nc2ccccc2)C(c2coc3ccccc3c2=O)C2=C(CCCC2=O)N1 (configuration not stated)
COc1ccc(CC(=O)NNC(=S)NCC2CC2)cc1OC
Cc1ccc2[nH]c(=O)c3cc(C(=O)NC(C)C)sc3c2c1
Cc1[nH]nc2c1C(c1ccco1)C(C#N)=C(N)O2 (configuration not stated)
COCC(=O)Oc1c(S(=O)(=O)c2ccc(C)cc2)c(C)nn1-c1ccccc1
CN(c1ccc(C(=O)Nc2ccc3c(c2)OCCO3)cc1)S(C)(=O)=O
CCOC(=O)c1cc(-c2cccc([N+](=O)[O-])c2)on1
Cc1nn(S(=O)(=O)c2ccccc2)c(C)c1S(=O)(=O)N1CCOCC1
CC(Sc1nnc(-c2ccccc2F)n1C)C(=O)NC1CCCCC1 (configuration not stated)
Cc1onc(-c2ccccc2)c1C(=O)c1c[nH]c(C(=O)NCCCN2CCOCC2)c1
Cc1ccc(-c2nc(CN(C)Cc3cccc4cnccc34)c(C)o2)s1
COc1ccc(NC(=O)C2CCCN(C(=O)NC3CCCCC3)C2)cc1OC (configuration not stated)
